From PubChem BioAssay (NCI) come the findings set out here.

The panel holds about 79,000 compounds, 15% with a hit somewhere; the sample as a whole holds those more often. A number with no mark means an inactive call. Activity calls are given as the source filed them. Rule as the data show it: active = growth inhibition above about 70%; inactive = the rest.

Assay [1] in a line: NCI Yeast Anticancer Drug Screen. Data for the rad50 strain (AID 155).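 Also: 0% = growth of vehicle-only cultures of the same strain.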 Particulars: S. cerevisiae rad50 strain growth inhibition; at 50.0 µM; stronger effect = higher value. An outline of the steps: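 Compounds were tested on a yeast strain with an engineered DNA damage repair alteration; the reported value is growth inhibition normalised to vehicle treatment.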
The nature of assay [2]: NCI Yeast Anticancer Drug Screen. Data for the mec2-1 strain (AID 157). Particulars: S. cerevisiae mec2-1 strain, at 50.0 µM, stronger effect = higher value. An outline of the steps: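 Each compound was tested on mec2-1 yeast, a strain altered in DNA damage repair or cell cycle control. Growth inhibition is reported relative to vehicle.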
A short description of assay [3]: NCI Yeast Anticancer Drug Screen. Data for the sgs1 mgt1 strain (AID 161).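 Also: 0% = growth of cultures given vehicle only.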 Particulars: S. cerevisiae sgs1 mgt1 strain, at 50.0 µM, stronger effect = higher value. An outline of the steps:
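Mutant yeast exposed to compound; growth scored against vehicle-only wells.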

Assay [4] in a line: NCI Yeast Anticancer Drug Screen. Data for the cln2 rad14 strain (AID 165).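 Also: 0% = growth equal to vehicle treated cultures.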 The following applies: S. cerevisiae cln2 rad14 strain, at 50.0 µM, stronger effect = higher value. An outline of the steps:
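Test compounds were added to cln2 rad14 yeast cultures; inhibition of growth was then determined by comparison with vehicle treatment.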

The nature of assay [5]: NCI Yeast Anticancer Drug Screen. Data for the bub3 strain (AID 167). Particulars: S. cerevisiae bub3 mutant strain, at 50.0 µM, stronger effect = higher value. An outline of the steps: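 Growth of a checkpoint-deficient yeast mutant is measured after compound exposure. Values represent inhibition relative to vehicle.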
Assay [6] can be described thus: NCI Yeast Anticancer Drug Screen. Data for the mlh1 rad18 strain (AID 175). The following applies: S. cerevisiae mlh1 rad18 strain growth inhibition; at 50.0 µM; stronger effect = higher value. Summed up: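 Inhibition values reflect reduced growth of mutant yeast versus vehicle-treated controls following compound exposure; the mutations affect DNA damage repair.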

As to `CC(=O)Nc1ccc2oc(=O)ccc2c1`, the growth inhibition in assay [1] was -19.2%; in assay [2], -12.7%; in assay [3], -15.4%; in assay [4], -0.5%; in assay [5], -4.2%; in assay [6], -11.1%.
On to `c1ccc2c(c1)C(=Nc1ccc(N=C3c4ccccc4-c4ccccc43)cc1)c1ccccc1-2`, for which the growth inhibition in assay [1] is 1.8%; in assay [2], -0.55%; in assay [3] it was -5.7%; in assay [4] it was -1%; in assay [5], -27.4%; in assay [6] it was -20.6%.
For the molecule `CC1=CC(NCCC(=O)O)NC(=O)N1` (stereo not drawn), the growth inhibition was 4.25% in assay [1]; -6.2% in assay [2]; -18.1% in assay [3]; -62.6% in assay [4]; -1.75% in assay [5]; -1.85% in assay [6].
`CC(C)N(CCCCO)C(C)C`: the growth inhibition is -0.75% in assay [1]; -0.3% in assay [2]; 14.2% in assay [3]; 0.05% in assay [4]; 2.7% in assay [5]; 3.3% in assay [6].
Consider `O=C1CCC(=O)N1Cl`, for which the growth inhibition in assay [1] was 1.05%; in assay [2], -1%; in assay [3], -3.6%; in assay [4] it was -13.3%; in assay [5], -5.75%; in assay [6], -13.8%.
For the molecule `CCCCCCCCCCCCCCNC(=O)C(C)O` (stereo not drawn), the growth inhibition in assay [1] was 2%; in assay [2], -23.8%; in assay [3], -15.7%; in assay [4] it was -35.2%; in assay [5], 11.3%; in assay [6] it was -2.2%.
Regarding `COc1ccc2c(c1)C1(C)CCCC(C)C1=CC2=O` (stereo not drawn), the growth inhibition in assay [1] is 84% (active); in assay [2] it was 78.3% (active); in assay [3], 82.8% (active); in assay [4] it was 28.1%; in assay [5], 87.8% (active); in assay [6] it was 85% (active).
Take `FC1(F)C(F)(F)C(F)(F)C2(F)C(F)(F)C(F)(F)C(F)(F)C(F)(F)C2(F)C1(F)F` (stereo not drawn): the growth inhibition in assay [1] is -25.2%; in assay [2], -21.2%; in assay [3] it was -17.7%; in assay [4], 7.25%; in assay [5], -0.8%; in assay [6] it was -8.5%.
`Cc1ccnc(NC(NC(=O)c2ccccc2)(C(F)(F)F)C(F)(F)F)c1`: the growth inhibition in assay [1] was 4.75%; in assay [2], 3.5%; in assay [3], 12.8%; in assay [4], 23.2%; in assay [5], -8.05%; in assay [6] it was -39.5%.
Take `Cc1ccc([N+](=O)[O-])cc1NC(=O)Oc1cc(=O)oc2ccccc12`: the growth inhibition in assay [1] was 3.2%; in assay [2] it was 6.8%; in assay [3], -6.9%; in assay [4] it was -18.1%; in assay [5], 1.7%; in assay [6] it was -0.75%.
For `COc1ccc(NC(=O)Oc2ccccc2C(N)=O)c(Cl)c1`, the growth inhibition in assay [1] is -2.05%; in assay [2] it was 10.8%; in assay [3], 3.65%; in assay [4], 4.6%; in assay [5], 18.4%; in assay [6], 9.75%.
Regarding `Cc1ccc(S(=O)(=O)CCN2CCCC2)cc1`, the growth inhibition in assay [1] was -3.85%; in assay [2], -14.7%; in assay [3] it was -5.6%; in assay [4], -47.2%; in assay [5], 7.95%; in assay [6], -9.55%.
Take `O=C1CCc2c(Cl)sc(Cl)c21`: the growth inhibition in assay [1] was 20.1%; in assay [2] it was 5.5%; in assay [3] it was 13.8%; in assay [4] it was -32.2%; in assay [5], 4.1%; in assay [6] it was 9.95%.
Turning to `CC(=O)Nc1ccc(CCNC(=O)c2ccc3ccccc3c2O)cc1`, the growth inhibition in assay [1] was -21.8%; in assay [2], -33.1%; in assay [3], -15.2%; in assay [4], -6.35%; in assay [5], -11.8%; in assay [6], -13.4%.
With `COC1=c2\cccc\c2=c2/cccc/c2=c2\cccc\c2=N\1`, the growth inhibition in assay [1] is 17.4%; in assay [2], 13.1%; in assay [3], 11.4%; in assay [4], 12.2%; in assay [5] it was 13.4%; in assay [6], 17.5%.
On to `O=C(OCCO)C1CC2CC1C1(C2)OCCO1` (stereo not drawn), for which the growth inhibition in assay [1] is -2%; in assay [2], -13.2%; in assay [3], 13.9%; in assay [4], -12.1%; in assay [5], 42%; in assay [6], 0.5%.
As for `Cn1cnc2c1S(=O)(=O)NCN2`, the growth inhibition in assay [1] was 10.7%; in assay [2] it was 3.15%; in assay [3] it was -8.6%; in assay [4], -3.2%; in assay [5] it was 19.9%; in assay [6], 6.7%.
In the case of `COc1ccc(NC(=O)C(=O)NNC(=O)c2sc(NNC(C)=O)nc2C)c([N+](=O)[O-])c1`, the growth inhibition in assay [1] was 27.3%; in assay [2], -10.7%; in assay [3] it was 39.2%; in assay [4], 8.4%; in assay [5], 20.6%; in assay [6], 5.3%.
In the case of `COc1ccc(Cl)cc1NC(=O)c1ccccc1C(=O)O`, the growth inhibition in assay [1] was 1.2%; in assay [2] it was 20.9%; in assay [3] it was -3.2%; in assay [4], -4.3%; in assay [5], 12.4%; in assay [6], -26.1%.
`CCOC(=O)C(C)(C(=O)OCC)C(C)Cc1cccc2ccccc12` (stereo not drawn): the growth inhibition in assay [1] was -12.6%; in assay [2] it was 0.95%; in assay [3], -4.45%; in assay [4], -31.4%; in assay [5], -7.15%; in assay [6], -3.6%.
Regarding `Nc1ccc2ccccc2c1[N+](=O)[O-]`, the growth inhibition in assay [1] was 25.9%; in assay [2], 10.1%; in assay [3], 37.6%; in assay [4], 17.5%; in assay [5], 14.9%; in assay [6], 39.3%.
In the case of `COc1ccccc1/C=N/Nc1ccc([N+](=O)[O-])cc1[N+](=O)[O-]`, the growth inhibition in assay [1] is 6.45%; in assay [2], 5.15%; in assay [3] it was 3.35%; in assay [4], -16.6%; in assay [5] it was 16.8%; in assay [6], 18.8%.
As to `Clc1ccc2c(c1)N(C1CCCN(Cc3ccccc3)C1)c1ccccc1S2` (stereo not drawn), the growth inhibition is 45.5% in assay [1]; 7.65% in assay [2]; 35.1% in assay [3]; 25.8% in assay [4]; 43.7% in assay [5]; 47% in assay [6].
Turning to `O=C(Nc1ccccc1)OCC(CN1CCCCC1)OC(=O)Nc1ccccc1` (stereo not drawn), the growth inhibition is -35.7% in assay [1]; -38% in assay [2]; -13.8% in assay [3]; 5.55% in assay [4]; -23.8% in assay [5]; -37.1% in assay [6].
For `COc1ccccc1C1CCCCC1SCC(=O)O` (stereo not drawn), the growth inhibition in assay [1] was 19.4%; in assay [2], 11.7%; in assay [3], 2.05%; in assay [4] it was 9.35%; in assay [5] it was 6.75%; in assay [6] it was -18.4%.
Regarding `CCCCCCNCc1cc(CNCCCCCC)c(O)c(CNCCCCCC)c1`, the growth inhibition is 4.5% in assay [1]; 15.4% in assay [2]; 18.4% in assay [3]; -2.4% in assay [4]; 1.4% in assay [5]; 29.6% in assay [6].
In the case of `N=C(N)C(N=Nc1ccccc1)C(=N)N` (stereo not drawn), the growth inhibition in assay [1] was -25.4%; in assay [2], -7.45%; in assay [3] it was -22.1%; in assay [4], -33.5%; in assay [5], -25.5%; in assay [6], -16%.
As for `O=C(O)c1cc(C2CCCC2)nc2ccccc12`, the growth inhibition in assay [1] is 4.6%; in assay [2], 17%; in assay [3], -5.25%; in assay [4] it was -6%; in assay [5], -13.2%; in assay [6], 6.85%.
Regarding `CN(C)C(=N)N`, the growth inhibition in assay [1] is -28.9%; in assay [2], 6.3%; in assay [3] it was -27.4%; in assay [4], -21.6%; in assay [5], -0.7%; in assay [6] it was -18.4%.
For the molecule `Cc1cc2c(=O)c3ccccc3[nH]c2c(C(=O)O)c1C`, the growth inhibition is 5.35% in assay [1]; 0.85% in assay [2]; 8.25% in assay [3]; 10.2% in assay [4]; -14.7% in assay [5]; 38.2% in assay [6].
As to `COC(=O)C(CCCCNC(=O)OCc1ccccc1)NC(=O)c1ccc(N(C)C=O)cc1` (stereo not drawn), the growth inhibition in assay [1] is 14.6%; in assay [2], 19.7%; in assay [3], -1.7%; in assay [4], 26.6%; in assay [5], 3.45%; in assay [6], 14.8%.
As to `CCNC(=O)NCc1cc(C)ccc1C`, the growth inhibition in assay [1] was 7.85%; in assay [2] it was -12.2%; in assay [3] it was -11.4%; in assay [4], 19.2%; in assay [5], 6.45%; in assay [6], 12.1%.
Take `CCC(=O)Oc1cc(C(C)(C)C)c(OC(=O)CC)cc1C(C)(C)C`: the growth inhibition in assay [1] was 3.45%; in assay [2] it was -13.9%; in assay [3], 10.6%; in assay [4], 12.3%; in assay [5], 10.9%; in assay [6], 35.4%.
`COc1cc(C)c(C#N)c(OC)n1`: the growth inhibition in assay [1] was 19.4%; in assay [2] it was -7.8%; in assay [3], 9.9%; in assay [4] it was 12.9%; in assay [5] it was 20.2%; in assay [6] it was 14.8%.
On to `O=C(CCc1ccccc1CO)NCCc1ccccc1`, for which the growth inhibition in assay [1] was 52%; in assay [2], 20.9%; in assay [3] it was -18.1%; in assay [4], 7.8%; in assay [5], -34.1%; in assay [6] it was 3.85%.
With `COc1ccc(C(=O)/C=C/c2c[nH]c3ccccc23)c(O)c1`, the growth inhibition was 15.8% in assay [1]; 9.85% in assay [2]; 26.3% in assay [3]; -43.2% in assay [4]; 9.9% in assay [5]; 22.4% in assay [6].
For `Cc1ccc(S(=O)(=O)N2CN3CN(C2)CN(S(=O)(=O)c2ccc(C)cc2)C3)cc1`, the growth inhibition in assay [1] was 0.4%; in assay [2] it was -26.9%; in assay [3], -9.15%; in assay [4], 9.05%; in assay [5], 6.4%; in assay [6], -4.2%.
On to `O=[N+]([O-])c1cccc(-c2csc(NNC3=NC/C(=C/c4ccc5c(c4)OCO5)S3)n2)c1`, for which the growth inhibition in assay [1] is 33.5%; in assay [2], -7.9%; in assay [3] it was 33%; in assay [4] it was -33.5%; in assay [5], 23.6%; in assay [6], 22.1%.
